Source: PubChem BioAssay (The Scripps Research Institute Molecular Screening Center)
Shown are actives, neighbours in structure and some others; about 2% of the full set was active somewhere.
LEDGF integ inh = blocks HIV-1 LEDGF/p75-dependent DNA integration; TR-FRET IN-LEDGF/p75 DNA integration, Eu/Cy5; inhibition, % at 3.7 µM; 0.64% of 370,000 active; AID 743269;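 active means inhibition above the screen-wide mean plus 3 SD, cut at about 13% in these data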;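 further: signal is the Cy5 over europium emission ratio at 671 and 618 nm; 0% = plate median of compound wells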
Rin1-Abl PPI inh = blocks binding of human Rin1 to Abl. P00519+Q13671. TR-FRET Rin1/Abl binding, biochemical. inhibition, % at 7.35 µM. 0.4% of 360,000 active. AID 588664; in the data active means inhibition above about 5%, passing the limit was not always enough
TCR CD3 inh = human TCR-CD3 binding inhibition | 0.37% of 360,000 active | TAMRA-labeled TCR probe fluorescence, biochemical | inhibition, % at 9.4 µM | AID 651800; in the data active means inhibition above about 19%;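 further: recombinant mutant TCR 2C K166C tagged with TAMRA read by polarization; 0% = receptor in buffer alone and 100% = receptor with positive control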
UHRF1 binding = UHRF1 methyl-DNA binding inhibition. inhibition, % at 4.4 µM. 0.75% of 370,000 active. Q96T88. UHRF1 binding to methylated oligo, TR-FRET; in the data active means inhibition above about 21%;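 further: UHRF1 SRA domain binding a hemimethylated CpG hairpin DNA probe; 0% = median of test compound wells and 100% = reference inhibitor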
Target sequence (Q96T88 whole entry, looked up, the tested form may be a part): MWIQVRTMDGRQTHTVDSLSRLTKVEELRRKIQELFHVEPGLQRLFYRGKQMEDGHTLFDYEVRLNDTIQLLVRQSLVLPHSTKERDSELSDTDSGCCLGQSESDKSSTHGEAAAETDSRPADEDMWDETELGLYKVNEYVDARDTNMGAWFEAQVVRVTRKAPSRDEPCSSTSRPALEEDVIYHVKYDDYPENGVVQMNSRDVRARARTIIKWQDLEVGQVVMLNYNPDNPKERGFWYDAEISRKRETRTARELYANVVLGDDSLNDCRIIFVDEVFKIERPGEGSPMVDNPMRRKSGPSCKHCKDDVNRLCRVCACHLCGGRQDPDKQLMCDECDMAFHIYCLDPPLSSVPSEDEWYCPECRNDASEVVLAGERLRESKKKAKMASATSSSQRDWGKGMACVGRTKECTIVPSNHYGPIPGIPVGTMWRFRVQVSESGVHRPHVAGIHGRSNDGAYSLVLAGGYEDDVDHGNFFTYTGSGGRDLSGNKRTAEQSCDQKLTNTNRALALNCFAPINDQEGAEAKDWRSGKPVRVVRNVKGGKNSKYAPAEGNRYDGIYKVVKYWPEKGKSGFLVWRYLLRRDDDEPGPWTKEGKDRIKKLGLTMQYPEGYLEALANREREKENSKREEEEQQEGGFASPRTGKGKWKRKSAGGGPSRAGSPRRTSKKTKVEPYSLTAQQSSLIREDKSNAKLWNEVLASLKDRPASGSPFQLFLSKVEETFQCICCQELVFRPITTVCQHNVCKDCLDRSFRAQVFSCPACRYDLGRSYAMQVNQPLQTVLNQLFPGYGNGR
MBD2 DNA inh = MBD2-methylated oligo binding inhibition. Q9UBB5. TR-FRET, MBD2 binding to methylated oligonucleotide. inhibition, % at 4.4 µM. 0.31% of 370,000 active. AID 686964; in the data active means inhibition above about 13%
IN multimer up = activates HIV-1 integrase multimerization in LEDGF counter-screen; activation, % at 7.7 µM; shares compounds with LEDGF integ inh; 17% of 2,000 active; TR-FRET HIV-1 integrase multimerization, biochemical; in the data active means activation above about 8.9%
TRFRET interf = optically interferes with TR-FRET readout in LEDGF counter-screen; 2,000 tested, under 10 active; TR-FRET optical interference counterscreen, HIV-1 IN multimerization; inhibition, % at 7.7 µM; shares compounds with LEDGF integ inh;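 active means inhibition above the mean over all tested compounds plus 3 SD, which no compound reached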;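 further: 0% = integrase with antibodies and DMSO and 100% = antibodies without integrase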
LEDGF integ conf = confirmation of HIV-1 LEDGF/p75-dependent integration inhibitors; TR-FRET LEDGF/p75-dependent HIV-1 integration, biochemical; shares compounds with LEDGF integ inh; 36% of 2,000 active; inhibition, % at 3.7 µM; in the data active means inhibition above about 14%
The depositor's hits bear a star; x = no result shown.

SMILES	LEDGF integ inh	Rin1-Abl PPI inh	TCR CD3 inh	UHRF1 binding	MBD2 DNA inh	IN multimer up	TRFRET interf	LEDGF integ conf
C=CCn1c(CNS(=O)(=O)c2ccc(Cl)cc2)n[nH]c1=S	2	3	0	-1	2	x	x	x
O=C(O)CCC(=O)Nc1ccc(N2CCCCCC2)cc1	14*	-1	-5	-2	-3	5	-25	-10
C(=C\c1ccco1)/c1ccc2ccccc2n1	18*	2	13	25*	7	17*	-86	37*
Cc1cccc(N2C(=O)CS/C2=N\NC(=O)c2ccc(Br)cc2)c1C	16*	-2	-1	3	3	-2	8	-1
O=C(O)CCCN1C(=O)/C(=C\c2ccc(-c3nc4ccccc4s3)o2)SC1=S	0	-3	1	8	-3	x	x	x
CSC(=NC#N)N1CCN(c2ccc([N+](=O)[O-])cc2)CC1	-1	-3	3	-4	-2	x	x	x
Cc1oc(CC(C)C)cc1C(=O)Nc1ccc(C(=O)O)cc1	16*	-1	3	2	2	1	-5	-7
Cc1ccc(C(=O)O)cc1N1C(=O)c2cccc3c([N+](=O)[O-])ccc(c23)C1=O	14*	0	1	19	0	3	-12	27*
O=C(CNC(=O)N1CC(=O)Nc2ccccc21)NCc1ccc(F)cc1	0	-7	0	-2	4	x	x	x
COc1ccc(/C=C/S(=O)(=O)NCc2ccc(F)cc2)c(CNC(=O)OC(C)(C)C)c1	-6	x	x	2	3	x	x	x
CC(=O)Nc1ccccc1O	0	3	1	-2	-4	x	x	x
COC(=O)CSc1ncnc2c(C)csc12	45*	-5	1	5	1	1	-5	3
CN(C(=O)c1cccc(NC(=O)Cc2ccc(NC(=O)C3CCN(C(=O)C4CCCCC4)CC3)cc2)c1)C1CC1	1	-1	0	-2	-2	x	x	x
O=C(O)c1cc(-c2cccs2)nn1-c1cccc(Cl)c1	-1	2	2	3	2	x	x	x
COc1cc(NC(=O)CSc2nc(C)cc(=O)[nH]2)cc(OC)c1	-3	x	x	2	0	x	x	x
CC(C)C[C@@H](CN)NC(=O)c1nc[nH]c1C(=O)N[C@@H](Cc1ccccc1)C(=O)CNC[C@H](C)NC(=O)c1nc[nH]c1C(=O)N[C@@H](C)C(=O)O	-3	1	0	2	-2	x	x	x
CCC(C)NC(=O)c1ccc(CSCc2ccccc2Cl)o1 (stereo not drawn)	-1	1	2	-3	3	x	x	x
CC1OC(OC2C(Oc3c(-c4ccc(O)cc4)oc4cc(O)cc(O)c4c3=O)OC(COC3O[C@@H](C)[C@H](O)[C@@H](O)C3O)C(O)C2O)C(O)C(O)C1O (stereo partly drawn)	-1	-4	8	3	-5	x	x	x
CC1CN(C(=O)c2nn(C)cc2[N+](=O)[O-])CC(C)O1 (stereo not drawn)	42*	-1	-8	1	1	-1	3	1
CCNC(=O)C1(C)CCN(C(=O)c2ccc(F)cc2Cl)C1 (stereo not drawn)	-2	2	-6	0	-1	x	x	x
Cc1nc2sccn2c(=O)c1S(=O)(=O)NCCc1ccc(Cl)cc1	-2	-4	-7	2	2	x	x	x
Cc1cc(-c2ccccc2)nc2oc3c(c12)NC(=O)CN(c1ccccc1)C3=O	-6	-2	-2	-2	2	x	x	x
Cc1cccc(NC(=O)COC(=O)[C@@H]2CCCN2C(=O)c2cccs2)c1	28*	1	-2	-1	4	0	-2	-4
CC[C@@H](C)CN1C(=O)N[C@@H](c2ccccc2)C(C(C)=O)=C1C	18*	3	10	10	-6	1	-4	19*
CC(CC(=O)O)Nc1ccccc1O (stereo not drawn)	35*	0	0	7	0	6	-22	3
SMILES	LEDGF integ inh	Rin1-Abl PPI inh	TCR CD3 inh	UHRF1 binding	MBD2 DNA inh	IN multimer up	TRFRET interf	LEDGF integ conf
CCCCCCCCN1C(=O)N2Cc3ccc(C)cc3C2CS1(=O)=O (stereo not drawn)	-1	x	x	0	-1	x	x	x
CCS(=O)c1ccccc1C(=O)OC(C)C(=O)Nc1ccc(S(=O)(=O)N2CCCC2)cc1 (stereo not drawn)	1	-2	5	0	-1	x	x	x
CCOc1ccc(S(=O)(=O)N2CCC(C(=O)NCc3ccncc3)CC2)cc1Cl	2	2	-1	-2	2	x	x	x
COCCCNC(=S)N(Cc1ccccc1)Cc1nc2ccccc2c(=O)[nH]1	-1	4	3	1	-5	x	x	x
CC1(C)OC(=O)C(=Cc2ccc(-c3ccc(Cl)c(C(=O)O)c3)o2)C(=O)O1	15*	-4	6	35*	5	15*	-55	20*
CCCc1cc(=O)oc2cc(OC(C)C(=O)NCC3CCC(C(=O)O)CC3)ccc12 (stereo not drawn)	2	2	-9	2	2	x	x	x
COc1cc(C2Nc3ccc4ncccc4c3C3=C2C(=O)CCC3)ccc1O (stereo not drawn)	27*	-1	6	-9	-13	2	-10	-13
CC(/C=N/n1c(-c2ccncc2)n[nH]c1=S)=C\c1ccco1	16*	-1	-1	8	-1	5	-17	11
CCOC(=O)C1=C(C(=O)OCC)C2N(Cc3ccc(C#N)cc3)c3ccccc3[C@@]23C[C@@H](C(=O)OC)N(S(=O)(=O)c2c(C)noc2C)C3=N1 (stereo partly drawn)	0	x	3	0	2	x	x	x
Cc1ccc(NC(=O)CC2SCCNC2=O)cc1Cl (stereo not drawn)	2	4	6	-4	-4	x	x	x
O=C(CN1C(=O)CSc2ccc(S(=O)(=O)N3CCCCC3)cc21)NCc1ccccc1Cl	1	1	2	0	-2	x	x	x
O=C1C(=Cc2ccco2)CCCC1=Cc1ccco1	61*	6	11	52*	15*	1	-2	58*
O=C(OC1CC2CC1[C@H]1CCCCN1C2=O)N1CCC(c2ccccc2)CC1 (stereo partly drawn)	23*	x	-6	4	1	0	0	1
CC1=CC2(O)OCCN(CCO)C2=CC1=O (stereo not drawn)	31*	0	10	10	2	4	-19	14*
COC1=C(N)C(=O)c2nc(C)ccc2C1=O	20*	4	-1	9	-2	0	2	44*
Cc1ccc(CNc2ncnc3ccc(-c4ccc(CO)o4)cc23)o1	19*	-2	8	-2	-3	6	-29	5
Cc1cc(C(=O)COC(=O)Cc2n[nH]c(=O)c3ccccc23)c(C)n1-c1cccc(C(F)(F)F)c1	30*	0	7	2	-4	0	2	11
Clc1ccccc1-c1ccc(CN2CCN(c3ccccc3)CC2)o1	31*	-1	-5	0	1	0	1	0
Cc1cc2c(c(=O)n1Cc1ccccn1)C(C(C)C)C(C#N)=C(N)O2 (stereo not drawn)	17*	-1	3	12	3	0	1	-7
